From PubChem
Compounds with a hit are over-represented: about 17% of the library has one in this group of screens.
TGFb inhibitor: qHTS for Inhibitors of TGF-b. actives 1.2% (n = 410,000). HepG2 CAGA-GFP TGF-b/SMAD3 reporter, GFP fluorescence, 18 h; TGF-beta stimulated, 500 pg/mL final. Potency, µM (series often up to 46.1 µM), without a hit: top-dose activity, negative = inhibition, usual class: inhibitors; further: on the % scale 0 is the no-effect control and ±100 the full control effect; nearly all actives have a fitted effect of over 65% in size
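HEPG2 CAGA-GFP reporter cells (1000/well, DMEM with 1% FBS) received compounds, then recombinant TGF-beta at 500 pg/mL final for 18 hours at 37 degrees C. Per-cell GFP summed per well was normalised to unstimulated and stimulated DMSO controls before curve fitting.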
HepG2 tox: qHTS for Inhibitors of TGF-b: Cytotox Counterscreen | AID 588856, 2011 | actives 0.76% (n = 410,000) | HepG2 CAGA-GFP viability, ATP luminescence, 18 h | Potency, µM (highest dose often 46.1 µM), without a hit: at the top dose activity change, negative = cytotoxicity, most hits filed as cytotoxic
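HepG2 CAGA-GFP cells (1000/well, DMEM with 1% FBS) received compound, then TGF-beta at 500 pg/mL final, and were incubated 18 hours at 37 degrees C. Viability was read by CellTiter-Glo luminescence. Media-only wells were set as complete cell-killing and DMSO as no toxicity.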
ATXN2 expr inh: Primary qHTS for Inhibitors of ATXN expression; HEK-293 ATXN2-luciferase reporter, luminescence, 24 h; Potency, µM (doses to about 57 µM), for the others: top-dose activity change, negative = inhibition, most hits filed as inhibitors; actives 0.72% (n = 360,000); AID 1745845, 2022; further: on the % scale 0 is the no-effect control and ±100 the full control effect; nearly all actives have a fitted effect of over 55% in size
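ATXN2-luciferase reporter cells (luciferase flanked by upstream and downstream ATXN2 gene portions) were treated 24 h at 37 °C with compounds at up to 57 uM. SteadyGlo luminescence gave expression; GF-AFC fluorescence gave viability.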
DT40 TDP1 no CPT: qHTS for Inhibitors of human tyrosyl-DNA phosphodiesterase 1 (TDP1): qHTS in cells in absence of CPT. DT40 Tdp1-/- hTDP1 cells, no CPT, ATP luminescence, 48 h. actives 15% (n = 420,000). Potency, µM (top dose mostly 46.2 µM), for the others: at the highest dose activity change, negative = growth inhibition, most hits filed as inhibitors; further: on the % scale 0 is the no-effect control and ±100 the full control effect; nearly all actives have a fitted effect of over 55% in size
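Chicken DT40 Tdp1-/- cells complemented with human TDP1, screened without camptothecin (DMSO vehicle only), 400 cells/well. Compounds pin-transferred, cells incubated at 37 °C for at least 48 hr. Growth read as ATP-dependent luminescence (CellTiter-Glo, 30 min at RT).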
TDP1 cell CPT: qHTS for Inhibitors of human tyrosyl-DNA phosphodiesterase 1 (TDP1): qHTS in cells in presence of CPT. Potency, µM (top dose mostly 46.2 µM), for inactives: at the highest dose activity change, negative = growth inhibition, actives largely listed as inhibitors. actives 12% (n = 420,000). chicken DT40 Tdp1-/-;hTDP1 cells + 20 nM CPT, ATP luminescence, 48 h. AID 686979, 2013; further: on the % scale 0 is the no-effect control and ±100 the full control effect; nearly all actives have a fitted effect of over 55% in size
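Chicken DT40 Tdp1-/- cells complemented with human TDP1, 400 cells/well, exposed to compounds plus 20 nM camptothecin for at least 48 h at 37 C; viability read as ATP content by CellTiter-Glo luminescence.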
ATXN viability: Viability Counterscreen for Primary qHTS for Inhibitors of ATXN expression | Potency, µM (doses to about 56.7 µM), actives largely listed as cytotoxic | actives 0.49% (n = 400,000) | S2 cells (HEK-293 line with an ATXN2-luciferase reporter) viability, CellTiter-Fluor protease fluorescence, 24 h | AID 651635, 2014; further: nearly all actives have a fitted effect of over 40% in size
Starred values were filed as active, the others as inactive; i = inactive; ? = inconclusive; . = no result shown. The call rests on the fitted dose curve; in most records, active means well fitted curve in the direction sought with a large enough effect; inconclusive means small, poorly fitted or top-dose-only effect, or another doubt; inactive means no such curve, though single readings can be large; an effect the other way counts as inactive or inconclusive. Potency means the concentration at half of the fitted maximal effect.

SMILES	TGFb inhibitor	HepG2 tox	ATXN2 expr inh	DT40 TDP1 no CPT	TDP1 cell CPT	ATXN viability
O=C(N/N=C/c1ccc(Cl)cc1)c1cc2c(s1)-c1ccccc1CC2	-6.6%	-1.0%	-9.3%	5.17µM*	3.66µM*	i
Cc1occc1C(=O)N/N=C/C1=C(N2CCOCC2)C(=C\c2ccc(Cl)cc2Cl)/CC1	11.5%	7.0%	.	7.31µM*	?	i
Cc1ccc(NC(=S)NCc2ccc3c(c2)cc(C)n3C)c(C)c1	?	-72.5%	.	23.1µM*	23.1µM*	?
CCN(CC)C(=O)Cn1cc(S(=O)(=O)CC(=O)N2CC(C)OC(C)C2)c2ccccc21 (centres undefined)	19.8%	-1.2%	3.2%	0.7%	-9.0%	i
Cc1ccc(C)c(CNc2ccc(S(=O)(=O)N3CCCCC3)cc2)c1	?	-17.1%	.	20.6µM*	14.6µM*	i
Cc1cc(C)n(-c2ccc(Cl)c(C(=O)Nc3ccc(-c4nnc5n4CCCCC5)cc3)n2)n1	-18.2%	3.9%	5.2%	1.84µM*	2.06µM*	i
Nc1ccc(Br)c2c1C(=O)c1ccccc1C2=O	?	-24.4%	0.0%	?	-20.8%	?
Cc1cccc2c(N)c3c(nc12)N(C)CC3	-11.3%	-14.9%	.	11.6µM*	8.2µM*	i
COc1ccc(NC(=O)CN(C)C(=O)CCc2nc3cc(S(=O)(=O)N4CCOCC4)ccc3n2C)cc1	3.3%	1.4%	-0.1%	-4.2%	-3.3%	i
O=C(NCCOc1ccccc1)c1cccc2c1C(=O)c1ccc(Cl)cc1S2(=O)=O	-24.0%	-31.1%	?	23.1µM*	?	?
C=C(C)Cn1c2ccc(NC(=O)CCOCC)cc2c(=O)n1C	14.5%	0.1%	-1.0%	-3.8%	13.9%	i
Cc1ccc(OCCn2c(=S)[nH]c3c(N)ncnc32)cc1	?	-16.8%	-9.1%	-3.5%	5.4%	i
Nc1cc(Cl)ccc1Oc1ccccc1	-1.7%	-14.7%	-17.4%	-22.8%	-15.6%	i
Cc1ccc(C(=O)N2c3ccccc3Sc3ccccc32)cc1	-10.2%	1.5%	-2.1%	7.4%	-2.1%	i
CCCOc1ccc(C(=O)Nc2cc3c(cc2N2CCCCC2)n(C)c(=O)n3C)cc1	-21.2%	-0.6%	7.3%	-4.9%	-3.9%	i
COc1cccc(NC(=O)c2oc3ccccc3c2NC(=O)c2cc3ccccc3o2)c1	0.3%	-25.0%	6.9%	18.4µM*	13µM*	i
COc1ccc(-n2c(N)c(C(=O)NCc3ccco3)c3nc4ccccc4nc32)cc1	?	-33.1%	?	?	?	i
O=C(CNS(=O)(=O)c1ccc(Br)s1)N1CCN(c2ncccn2)CC1	5.4%	16.0%	5.9%	-15.8%	0.9%	i
CCN(CC)c1nc(C#N)nc(N(CC)CC)n1	-0.4%	1.5%	6.1%	-15.6%	?	i
Cc1nc(CS(=O)(=O)c2ccccc2)cc(N2CCOCC2)n1	33.9%	0.9%	39.7%	9.2µM*	9.2µM*	i
COc1ccc(S(=O)(=O)N(C)C)cc1NCC(=O)Nc1ccc(Br)cc1F	0.0%	-9.1%	-20.0%	29.1µM*	13µM*	i
